Source: PubChem BioAssay (several laboratories)
Compounds with a hit are over-represented: about 4.1% of the library has one in this group of screens.
697 NFkB inh: lowers PMA/ionomycin-induced NF-kB signal in 697 B cells. AID 435022. 697 B-cell NF-kB luciferase reporter, 16 h. inhibition, % at 4 µM. 0.33% of 330,000 active; in the data active = inhibition above about 35%
Mdm2 MdmX PPI: inhibitors of human Mdm2/MdmX interaction; SaOS-2 split-luciferase Mdm2/MdmX complementation, luminescence; inhibition, % at 8 µM; 3% of 330,000 active; AID 485346;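 active = inhibition of at least 50% at 8 µM in the primary screen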
Target sequence (O15151 whole entry, looked up): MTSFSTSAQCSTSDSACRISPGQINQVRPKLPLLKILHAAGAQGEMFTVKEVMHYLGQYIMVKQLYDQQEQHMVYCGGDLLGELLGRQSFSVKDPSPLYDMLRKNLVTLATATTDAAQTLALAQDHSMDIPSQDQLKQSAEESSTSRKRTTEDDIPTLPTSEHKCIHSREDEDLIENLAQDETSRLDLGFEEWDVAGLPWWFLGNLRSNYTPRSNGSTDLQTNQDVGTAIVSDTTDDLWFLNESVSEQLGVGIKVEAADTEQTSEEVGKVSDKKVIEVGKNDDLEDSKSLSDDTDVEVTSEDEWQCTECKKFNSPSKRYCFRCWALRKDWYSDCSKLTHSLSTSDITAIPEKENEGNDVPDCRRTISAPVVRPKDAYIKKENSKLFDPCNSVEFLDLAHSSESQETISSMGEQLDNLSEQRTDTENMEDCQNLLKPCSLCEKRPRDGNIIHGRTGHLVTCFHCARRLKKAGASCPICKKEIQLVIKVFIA
Target sequence (Q00987 whole entry, looked up): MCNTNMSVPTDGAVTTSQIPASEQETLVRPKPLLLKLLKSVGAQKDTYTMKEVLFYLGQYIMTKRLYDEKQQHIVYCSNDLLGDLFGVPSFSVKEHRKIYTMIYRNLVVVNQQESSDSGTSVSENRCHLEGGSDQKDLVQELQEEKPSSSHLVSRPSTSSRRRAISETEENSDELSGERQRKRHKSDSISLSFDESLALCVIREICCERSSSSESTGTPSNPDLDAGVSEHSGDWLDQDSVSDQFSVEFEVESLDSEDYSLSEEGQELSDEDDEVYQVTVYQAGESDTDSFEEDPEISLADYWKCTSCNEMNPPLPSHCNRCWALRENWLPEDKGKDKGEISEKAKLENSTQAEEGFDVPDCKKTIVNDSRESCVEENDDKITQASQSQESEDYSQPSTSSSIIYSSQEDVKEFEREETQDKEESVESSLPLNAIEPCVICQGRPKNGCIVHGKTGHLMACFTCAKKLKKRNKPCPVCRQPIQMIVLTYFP
Jurkat NFkB inh: lowers PMA/ionomycin-induced NF-kB signal in Jurkat cells. PMA/ionomycin-induced NF-kB luciferase reporter, luminescence. 0.53% of 330,000 active. inhibition, % at 4 µM. AID 435003; in the data active = inhibition above about 50%
aSyn UTR inh: 5' untranslated region of α-synuclein, MLPCN primary screen; alpha-synuclein 5'UTR reporter, inhibitor activity; inhibition, % (tested at 7.5 µM); 0.82% of 300,000 active; in the data active = inhibition above about 60%;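 also: H4 neuroglioblastoma cells stably carrying SNCA 5'UTR luciferase fusion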
KLF5 inhibitor: inhibitors of KLF5 expression; 0.23% of 290,000 active; AID 1700; inhibition, % at 5 µM; DLD-1 KLF5 promoter-luciferase reporter, luminescence;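 active = inhibition above a per-plate limit of that plate's mean compound inhibition plus 3 SD, cut at about 60% in these data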;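 also: higher means less KLF5 promoter-driven luciferase light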
Gli-Sufu block: Gli-Sufu pathway antagonism; 0.74% of 340,000 active; inhibition, % at 5 µM; AID 588413; Sufu-KO-LIGHT fibroblasts, Gli luciferase reporter luminescence;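 active = inhibition above about 55%, limit read from the data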
Gli antag conf: confirmation of Gli-SUFU pathway antagonists; inhibition, % at 5 µM; shares compounds with Gli-Sufu block; 40% of 2,500 active; Sufu-KO-LIGHT cells, Gli luciferase reporter, luminescence;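 active = mean inhibition at 5 µM reaching about 45%, limit read from the data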
Gli cytotox: cytotoxicity counter-screen for Gli-SUFU antagonists. shares compounds with Gli-Sufu block. Sufu-KO-LIGHT cells cytotoxicity, ATP luminescence. cytotoxicity, % at 5 µM. 32% of 2,500 active;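 active = mean cytotoxicity at 5 µM above about 25%, limit read from the data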;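 also: cells exposed to compound overnight for roughly 16 to 18 hours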
Wnt3a cs: Wnt3a reporter inhibition counter-screen; shares compounds with Gli-Sufu block; Wnt-LIGHT cells, Wnt3a-driven luciferase reporter, luminescence; inhibition, % at 6.25 µM; 20% of 2,500 active;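 active = mean inhibition above about 25%, limit read from the data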
Of the large screens only hits and unclear results are named; the others gave an inactive call (follow-up assays come after a bar, where shown).

CCN(CC)S(=O)(=O)c1cccc(NC(=O)CNc2cccc(S(=O)(=O)N3CCOCC3)c2)c1	Gli-Sufu block 63 (no result: KLF5 inhibitor) | Gli antag conf 69 | Gli cytotox 25 | Wnt3a cs 29
CCOC(=O)c1cnc(SC)nc1Oc1cccc(NC(=O)c2cccc(Cl)c2Cl)c1	none
Nc1ncncc1-c1ccc2ccccc2c1	none
O=C(c1cc2sccc2n1Cc1ccccc1)N1CCN(c2nc3ccccc3s2)CC1	Gli-Sufu block 57.9 | Gli antag conf 67.8 | Gli cytotox 33.0 | Wnt3a cs inactive
CC1CC(C)CN(CCCNS(=O)(=O)c2ccc3c(c2)CCN3C(=O)C2CC2)C1 (centres undefined)	none
COc1ccc(Cl)cc1C(=O)Nc1ccccc1N1CCN(C(=O)C(C)C)CC1	none | Gli antag conf inactive | Gli cytotox 34.0 | Wnt3a cs inactive
Cc1ccc2c(c1)C(=O)C(=O)N2c1ccc(C(F)(F)F)cc1	none (no result: aSyn UTR inh, KLF5 inhibitor)
O=C(CSc1ccc2nnc(-c3cccnc3)n2n1)NCc1ccco1	Gli-Sufu block 82 | Gli antag conf inactive | Gli cytotox inactive | Wnt3a cs inactive
COc1cccc(CN(C)CC2CCCN(CCc3ccccc3C)C2)c1 (centres undefined)	Gli-Sufu block 61 | Gli antag conf inactive | Gli cytotox inactive | Wnt3a cs inactive
Cc1cccc(C)c1CC(=O)N1CCOCC1	none
CN(C)/C=C1/NC(=S)NC1=O	Gli-Sufu block 63.1 | Gli antag conf inactive | Gli cytotox inactive | Wnt3a cs inactive
COc1ccc2cc(C#N)c(SCC(=O)Nc3nonc3C)nc2c1	none
COc1cccc(N(CC(=O)Nc2cccc(C(C)=O)c2)S(C)(=O)=O)c1	Gli-Sufu block 77 | Gli antag conf inactive | Gli cytotox inactive | Wnt3a cs inactive
COC(=O)c1ccc(CN(C)S(=O)(=O)c2cccs2)cc1	none
Cc1cccc(-n2ncc3c2CCCC3NC(=O)C2=CC(=O)CC(C)(C)O2)c1C (centres undefined)	Gli-Sufu block 57.9 | Gli antag conf inactive | Gli cytotox 31.2 | Wnt3a cs inactive
NC(=O)c1ccc(N2CCN(c3ccccc3F)CC2)c([N+](=O)[O-])c1	Gli-Sufu block 57 | Gli antag conf inactive | Gli cytotox inactive | Wnt3a cs inactive
CCCNC(=O)c1ccc(N2CCC3(CC2)CC(c2ccccc2)=NO3)c(NC(=O)c2cccc(C)c2)c1	none | Gli antag conf inactive | Gli cytotox inactive | Wnt3a cs inactive
O=C(O)CCCCCN1C(=O)C2CCCCC2C1=O (centres undefined)	Gli-Sufu block 70.4 | Gli antag conf inactive | Gli cytotox inactive | Wnt3a cs inactive
COc1cc(C(=O)NC2CCN(C)CC2)ccc1Nc1ncc2c(n1)N(CCc1ccccc1)CCC(=O)N2C	Gli-Sufu block 75.2 (no result: 697 NFkB inh, Mdm2 MdmX PPI, Jurkat NFkB inh, aSyn UTR inh, KLF5 inhibitor) | Gli antag conf 67.3 | Gli cytotox inactive | Wnt3a cs inactive
O=c1cc(N2CCc3ccccc32)[nH]c(=O)n1-c1ccccc1Cl	none
CCN(CC)c1ccc(C=Nc2cccc(S(=O)(=O)N3CCOCC3)c2)c(O)c1	none (no result: aSyn UTR inh, KLF5 inhibitor)
Cc1ccc(NC(=O)CCC(=O)N/N=C/c2ccccc2O)cc1	none
O=C(OCN1C(=O)c2ccccc2C1=O)c1cc(S(=O)(=O)N2CCOCC2)ccc1F	none (no result: aSyn UTR inh, KLF5 inhibitor)
COc1ccc(CCC2(C)NC(=O)N(C(C)C(=O)N3c4ccccc4CC3C)C2=O)cc1 (centres undefined)	none (no result: aSyn UTR inh, KLF5 inhibitor)
CC(C)CC(=O)NC(NCC1CCCO1)C(Cl)(Cl)Cl (centres undefined)	Gli-Sufu block 88 | Gli antag conf inactive | Gli cytotox inactive | Wnt3a cs inactive
Cc1cccc(-c2nc(NCCCN(C)C)c3ccccc3n2)c1	Gli-Sufu block 55 | Gli antag conf inactive | Gli cytotox inactive | Wnt3a cs inactive
O=C(CN1CCN(c2ccccc2O)CC1)Nc1cccnc1Cl	none
CCOc1ccc(Br)cc1S(=O)(=O)Nc1cccc(S(=O)(=O)Nc2ccccc2C(=O)O)c1	Gli-Sufu block 55.4 (no result: aSyn UTR inh, KLF5 inhibitor) | Gli antag conf inactive | Gli cytotox inactive | Wnt3a cs inactive
